From PubChem BioAssay AID488908 (National Center for Advancing Translational Sciences (NCATS), 2010)
Results filed as inconclusive are left out. Calls of active or inactive are those of the source. Calls follow the shape of the dose curve; as a rule, active = well fitted inhibition curve with a large enough effect; inconclusive = small, poorly fitted or top-dose-only effect; inactive = flat fitted curve, though single readings scatter.

test: Secondary Assay for lipid storage modulators: Cytotoxcity for probe SAR; conditions: Drosophila S3 cells viability, CellTiter-Glo luminescence, 24 h; series mostly up to 46.1 µM
From the text: NIH Molecular Libraries Probe Production Centers Network [MLPCN] NIH Chemical Genomics Center [NCGC] MLPCN Grant: 1 R03 MH085686-01 Assay Submitter (PI): Beller, Mathias; Max-Planck-Institut fur Biophysikalische Chemie, Germany. NCGC Assay Overview: Storing lipids as a reservoir for energy or the anabolism of elementary metabolites is a common feature of probably all cells and is conserved from bacteria to humans. The universal cellular lipid storage organelle is the so-called lipid storage droplet (LD). Although ubiquitous, LDs share a simple structure composed of a hydrophobic core that harbors the storage lipids, which is shielded by a droplet-specific phospholipid monolayer to which proteins are attached. The current model of LD biogenesis involves an incorporation of the lipid core into the membrane leaflets of the endoplasmic reticulum (ER) followed by a subsequent budding-like maturation of a LD, which ultimately pinches off. Once released, LD volume can increase by localized lipogenesis or fusion of existing droplet. Storage lipids are re-mobilized enzymatically by lipase activity. Lipase regulation in the adipocyte is heavily studied and involves multiple components including catecholamine signaling, the LD-associated proteins Perilipin and comparative gene identification (CGI-58) and at least two lipases named hormone sensitive lipase (HSL) and adipocyte triglyceride lipase (ATGL). LD regulation outside of the adipocyte is poorly understood and only few components are known. However, there is an urgent need to learn more about ectopic fat depots as mislocalized storage of lipids, for example in the liver or muscle, is an eminent health problem associated with insulin resistance or the metabolic syndrome. We developed a laser-scanning cytometer assay to enable 1,536-well screening and combined the results of the small molecules screen with an RNAi database based on lipid storage. The compound was tested here for cytotoxcity using CellTiter-Glo.
Assay Protocol Summary: Cytotoxcity assay was performed with embryonic Drosophila S3 cells (Bloomington Drosophila Genomics Resource Center [DGRC]). We dispensed 4 uL of cells at 1.25 x 10^6 cells/mL into Greiner solid white 1,536-well plates with a bottle-valve solenoid-based dispenser (Aurora) to obtain 5,000 cells/well. A total of 23 nL of compound solution of different concentrations were transferred to the assay plates using a Kalypsys pin tool equipped with a 1,536-pin array containing 10-nL slotted pins (FP1S10, 0.457-mm diameter, 50.8 mm long; V&P Scientific). One microliter of oleic acid (400 uM) was added, and the plate was lidded with stainless steel rubber gasket lined lids containing pinholes. After 24 hrs of incubation at 24 degrees Celsius and 95% humidity, 4 uL of CellTiter-Glo (Promega) was added to the wells. Luminescence was detected on the Perkin Elmer ViewLux.

SMILES | outcome
CCOC(=O)C1CCN(C(=O)C2(NC(=O)Nc3ccccc3Cl)CCCC2)CC1 | inactive
CCOc1ccc(CCNC(=O)c2ccc(C(=O)c3ccccc3)cc2)cc1OCC | inactive
CCOc1ccc(CCNC(=O)c2ccc(Oc3ccccc3)cc2)cc1OCC | inactive
CCOc1ccc(CCNC(=O)c2ccccc2)cc1OCC | inactive
CCC/C=C/C/C=C/C=C/C=N/NN=O | inactive
